The target of one assay is Albumin (Bos taurus) (UniProt P02769). Briefly: bovine serum albumin binders on microarray, profiling panel, artefact control for SMM control protein annotation, biochemical, small-molecule microarray, Alexa647 label, 635/667 nm fluorescence (AID 1118).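 Also: score merges 667 nm emission intensity and signal-to-noise per printed compound spot.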 As to conditions: BSA-A647 binding, fluorescence 635 nm, higher = more signal.
A short description of assay [1]: small-molecule microarray binders of probe aXIP, primary screen, biochemical, NeuroSMM set, 635/667 nm fluorescence (AID 1119).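 Also: probe is the protein aXip251-270 applied at 1 µg/mL to compound-printed slides; binding of probe to printed compounds measured as 667 nm fluorescence plus signal to noise.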 As to conditions: higher = more signal, called active from +8 up or from −8 down.
Assay [2] is described as follows: small-molecule binders of probe aNOTCH3, primary screen, biochemical, small-molecule microarray, 635/667 nm fluorescence (AID 1120).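 Also: probe is a biotin-tagged antibody raised against NOTCH3 rather than NOTCH3 protein; score merges spot fluorescence near 667 nm with spot signal to noise.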 The following applies: higher = more signal.
Assay [3] can be described thus: small-molecule binders of probe aNOTCH2, primary screen, biochemical, small-molecule microarray, 635/667 nm fluorescence (AID 1121).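 Also: score merges feature fluorescence read at 667 nm with its signal to noise.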 The following applies: higher = more signal.
Assay [4] addresses Carbonic anhydrase 2 (Homo sapiens) (UniProt P00918). Briefly: CAII small-molecule binders, profiling panel, biochemical, small-molecule microarray, Alexa647-labelled CAII (AID 1122). The following applies: CAII-A647 binding fluorescence, higher = more signal.
Assay [5] in a line: COS7 lysate on small-molecule microarray, probe aHis, 635 nm (AID 1123).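 Also: z-score combines 667nm fluorescence intensity with signal-to-noise per printed compound spot.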 As to conditions: COS7 cell lysate, fluorescence, higher = more signal.
A short description of assay [6]: compound binding in COS7 lysate, probe aLAP1, primary screen, cell lysate, small-molecule microarray (AID 1124).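 Also: lysate comes from COS7 cells expressing LAP1 and is applied at 0.3 µg/mL; score merges spot fluorescence near 667 nm with signal-to-noise over triplicate slides.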 The following applies: probe aLAP1, fluorescence, higher = more signal.
In the next assay the test system is Sam68 (KHDRBS1). Briefly: Sam68 small-molecule binders, primary screen, biochemical, small-molecule microarray, 635 nm fluorescence (AID 1125).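 Also: score merges 667 nm channel intensity with signal to noise over triplicate slides.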 The following applies: small-molecule microarray binding, higher = more signal.
Assay [7] has as its system Chordin-like protein 2 (CHRDL2). Put plainly: CHRDL2 small-molecule binders, primary screen, biochemical, small-molecule microarray, 635 nm fluorescence (AID 1126).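 Also: printed compound slides probed with Chrdl2 protein at 4 µg/mL for 1 h at 4 C; score merges 667 nm emission intensity with signal to noise over three replicate slides.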 The following applies: small-molecule microarray binding, fluorescence 635 nm; higher = more signal.
Assay [8] has as its target Concanavalin-A (Canavalia ensiformis) (UniProt P02866). Briefly: ConA small-molecule binders, primary screen, artefact control for SMM control protein annotation, biochemical, small-molecule microarray, Alexa647 label, 635 nm (AID 1127).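 Also: z combines 667 nm emission intensity with signal-to-noise across three replicate slides.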 As to conditions: ConA-A647 binding fluorescence, higher = more signal.
The nature of assay [9]: anti-His antibody binders, primary screen, artefact control for SMM control protein annotation, biochemical, small-molecule microarray, 635 nm fluorescence (AID 1128).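 Also: score merges feature fluorescence with signal-to-noise for each printed compound spot.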 The following applies: anti-His Alexa647 antibody binding, higher = more signal.
The subject of assay [10] is Human papillomavirus type 1a E7 protein (residues 1-88). Put plainly: HPV1a E7 small-molecule binders, primary screen, biochemical, small-molecule microarray, residues 1-88, 635 nm (AID 1129). As to conditions: small-molecule microarray binding, fluorescence 635 nm; higher = more signal.
Assay [11] has as its target Focal adhesion kinase 1 (Homo sapiens) (UniProt Q05397). Put plainly: small-molecule microarray binders of FAK, primary screen, biochemical, 635/667 nm fluorescence, BSA, DTT (AID 1130).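 Also: composite of spot emission at 667 nm and signal to noise over triplicate slides.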 The following applies: PTK2 binding, 635 nm fluorescence, higher = more signal.
The subject of assay [12] is Fibrinogen (Alexa647-labelled). Put plainly: fibrinogen binders on compound microarrays, profiling panel, artefact control for SMM control-protein annotation, biochemical, small-molecule microarray, 635/667 nm fluorescence (AID 1131).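 Also: z-score merges 667 nm fluorescence with per-spot signal-to-noise over triplicate slides.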 As to conditions: fibrinogen-A647 binding fluorescence, higher = more signal.
The target in assay [13] is Follistatin (Homo sapiens) (UniProt P19883). Briefly: follistatin binders on small-molecule microarrays, primary screen, biochemical, small-molecule microarray, 635/667 nm fluorescence (AID 1132). As to conditions: FST binding, 635 nm fluorescence, higher = more signal.
Assay [14] deals with Fibroblast growth factor 2 (Homo sapiens) (UniProt P09038). Briefly: FGF2 binders on small-molecule microarrays, primary screen, biochemical, small-molecule microarray, 635/667 nm fluorescence (AID 1133). The following applies: small-molecule microarray binding, FGF2, fluorescence 635/667; higher = more signal.
Assay [15] can be described thus: mitochondrial membrane potential change in A549 cells, profiling panel, cell-based, JC-1 fluorescence, basal, 24 h, 100 nL (AID 1138).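 Also: A549 lung adenocarcinoma cells under basal conditions with no added stimulus; test concentration not given here.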 As to conditions: higher = more signal.
In a further assay the test system is Lefty1. Put plainly: Lefty1 binders on small-molecule microarrays, primary screen, biochemical, small-molecule microarray, 635/667 nm fluorescence (AID 1139). The following applies: small-molecule microarray binding, fluorescence 635/667; higher = more signal.
In assay [16] the test system is wheat germ agglutinin (Triticum aestivum), Alexa647-labelled. Put plainly: wheat germ agglutinin binders on compound microarrays, profiling panel, artefact control for SMM control-protein annotation, biochemical, small-molecule microarray, 635/667 nm fluorescence (AID 1140).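 Also: score merges 667 nm feature emission with signal to noise over triplicate slides.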 As to conditions: WGA-A647 binding, 635 nm fluorescence, higher = more signal.
Assay [17] concerns the target Luciferin 4-monooxygenase (Photinus pyralis) (UniProt P08659). Put plainly: firefly luciferase enzyme inhibitors, primary screen, biochemical, luminescence, purified enzyme, 2006 set (AID 1141).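 Also: cell-free assay with purified firefly luciferase at 100 ng per well in PBS; test concentration not given here.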 The following applies: SteadyGlo luminescence, 30 min, higher = more signal, called active from +8 up or from −8 down.

SMILES strings stand for the structures. Active and inactive are the calls of the source.

Sequence of Fibroblast growth factor 2 (Homo sapiens) (P09038 whole entry, looked up): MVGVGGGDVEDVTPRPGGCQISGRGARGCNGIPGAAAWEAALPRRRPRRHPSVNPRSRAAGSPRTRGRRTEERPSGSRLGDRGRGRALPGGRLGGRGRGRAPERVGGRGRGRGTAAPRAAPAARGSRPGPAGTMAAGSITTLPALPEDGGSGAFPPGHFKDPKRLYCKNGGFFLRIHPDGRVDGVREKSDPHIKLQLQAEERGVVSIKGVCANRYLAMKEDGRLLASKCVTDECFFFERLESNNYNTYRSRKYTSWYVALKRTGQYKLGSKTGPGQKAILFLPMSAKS
Sequence of Luciferin 4-monooxygenase (Photinus pyralis) (P08659 whole entry, looked up): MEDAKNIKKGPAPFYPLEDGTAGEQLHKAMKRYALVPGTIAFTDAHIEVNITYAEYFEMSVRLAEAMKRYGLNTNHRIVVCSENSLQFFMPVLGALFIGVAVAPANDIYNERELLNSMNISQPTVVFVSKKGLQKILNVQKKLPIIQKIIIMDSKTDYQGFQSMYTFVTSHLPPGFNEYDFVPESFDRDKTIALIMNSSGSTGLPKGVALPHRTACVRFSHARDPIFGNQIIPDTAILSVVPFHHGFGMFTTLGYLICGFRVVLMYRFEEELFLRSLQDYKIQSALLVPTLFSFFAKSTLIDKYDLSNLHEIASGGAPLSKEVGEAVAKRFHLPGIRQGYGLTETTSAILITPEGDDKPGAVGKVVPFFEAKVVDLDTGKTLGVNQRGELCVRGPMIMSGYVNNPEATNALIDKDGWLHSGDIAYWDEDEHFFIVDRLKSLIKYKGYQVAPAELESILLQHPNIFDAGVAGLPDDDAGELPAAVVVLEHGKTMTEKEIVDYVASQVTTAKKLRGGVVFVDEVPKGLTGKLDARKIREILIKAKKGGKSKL
Sequence of Follistatin (Homo sapiens) (P19883 whole entry, looked up): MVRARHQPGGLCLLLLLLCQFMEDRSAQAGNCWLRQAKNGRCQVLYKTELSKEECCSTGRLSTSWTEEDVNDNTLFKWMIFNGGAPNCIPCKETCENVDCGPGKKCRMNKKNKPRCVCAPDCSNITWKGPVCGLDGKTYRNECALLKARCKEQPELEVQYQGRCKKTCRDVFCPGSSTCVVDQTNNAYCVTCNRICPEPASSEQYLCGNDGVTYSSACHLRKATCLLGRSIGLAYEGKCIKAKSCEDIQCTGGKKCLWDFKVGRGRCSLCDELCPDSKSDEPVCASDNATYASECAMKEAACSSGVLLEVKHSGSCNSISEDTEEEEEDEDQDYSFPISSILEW
Sequence of Focal adhesion kinase 1 (Homo sapiens) (Q05397 whole entry, looked up): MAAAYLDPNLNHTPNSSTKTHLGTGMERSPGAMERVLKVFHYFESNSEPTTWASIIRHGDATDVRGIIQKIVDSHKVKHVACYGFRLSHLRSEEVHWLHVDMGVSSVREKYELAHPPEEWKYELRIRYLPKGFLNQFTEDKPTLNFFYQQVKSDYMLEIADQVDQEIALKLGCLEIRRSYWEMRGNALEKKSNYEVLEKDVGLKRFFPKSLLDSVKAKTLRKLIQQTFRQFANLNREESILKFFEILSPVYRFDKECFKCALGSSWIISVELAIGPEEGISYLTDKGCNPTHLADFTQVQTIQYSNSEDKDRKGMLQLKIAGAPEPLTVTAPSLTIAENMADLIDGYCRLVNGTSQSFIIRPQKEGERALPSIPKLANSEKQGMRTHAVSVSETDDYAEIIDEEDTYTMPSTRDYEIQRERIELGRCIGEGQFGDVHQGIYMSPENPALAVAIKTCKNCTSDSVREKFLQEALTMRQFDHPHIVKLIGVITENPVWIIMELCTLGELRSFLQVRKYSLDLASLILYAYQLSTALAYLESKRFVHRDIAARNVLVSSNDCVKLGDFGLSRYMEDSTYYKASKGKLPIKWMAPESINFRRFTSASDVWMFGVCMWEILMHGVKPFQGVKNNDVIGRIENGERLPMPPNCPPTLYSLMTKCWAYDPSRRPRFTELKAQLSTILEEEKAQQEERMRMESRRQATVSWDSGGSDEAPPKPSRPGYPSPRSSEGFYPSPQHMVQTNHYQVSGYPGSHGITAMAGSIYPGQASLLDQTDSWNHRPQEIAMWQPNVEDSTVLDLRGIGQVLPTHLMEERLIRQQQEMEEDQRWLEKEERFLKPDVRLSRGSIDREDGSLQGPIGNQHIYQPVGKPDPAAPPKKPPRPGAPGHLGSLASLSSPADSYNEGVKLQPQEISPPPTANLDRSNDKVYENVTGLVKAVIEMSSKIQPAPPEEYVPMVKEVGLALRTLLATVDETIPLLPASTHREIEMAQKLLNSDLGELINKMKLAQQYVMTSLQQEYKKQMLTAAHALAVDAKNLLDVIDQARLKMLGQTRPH
Sequence of Concanavalin-A (Canavalia ensiformis) (P02866 whole entry, looked up): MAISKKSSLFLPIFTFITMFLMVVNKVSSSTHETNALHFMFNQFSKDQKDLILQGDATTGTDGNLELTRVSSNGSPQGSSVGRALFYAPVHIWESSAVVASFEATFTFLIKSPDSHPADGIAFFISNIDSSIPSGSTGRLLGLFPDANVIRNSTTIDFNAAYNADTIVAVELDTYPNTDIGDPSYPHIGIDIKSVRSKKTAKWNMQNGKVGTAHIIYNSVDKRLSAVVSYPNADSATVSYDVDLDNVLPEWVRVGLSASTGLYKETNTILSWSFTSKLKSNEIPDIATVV
Sequence of Albumin (Bos taurus) (P02769 whole entry, looked up): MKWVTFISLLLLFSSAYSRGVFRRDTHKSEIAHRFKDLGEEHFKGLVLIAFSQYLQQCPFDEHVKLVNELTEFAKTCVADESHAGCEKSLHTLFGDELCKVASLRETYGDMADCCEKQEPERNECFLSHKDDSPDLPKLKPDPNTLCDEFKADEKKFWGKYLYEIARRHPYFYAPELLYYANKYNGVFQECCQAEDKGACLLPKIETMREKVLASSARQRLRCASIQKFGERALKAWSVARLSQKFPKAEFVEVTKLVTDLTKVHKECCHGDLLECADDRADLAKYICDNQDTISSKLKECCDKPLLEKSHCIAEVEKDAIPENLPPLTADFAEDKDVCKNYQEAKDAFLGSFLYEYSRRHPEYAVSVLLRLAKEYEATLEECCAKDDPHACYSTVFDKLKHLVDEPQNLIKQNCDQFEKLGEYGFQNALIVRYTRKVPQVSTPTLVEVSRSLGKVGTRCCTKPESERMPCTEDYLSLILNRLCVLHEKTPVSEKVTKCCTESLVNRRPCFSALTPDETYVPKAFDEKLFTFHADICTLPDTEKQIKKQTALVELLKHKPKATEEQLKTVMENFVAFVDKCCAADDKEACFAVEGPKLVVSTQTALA

On to `COC(=O)[C@@]1(Cc2ccc(OC)cc2)[C@H]2c3cc(C(=O)N4CCCC4)n(CCc4ccc(O)c(O)c4)c3C[C@H]2CN1C(=O)c1ccccc1`, for which the composite z-score with Albumin (Bos taurus) was 0.881; in assay [2], 0.144; in assay [3], 0.336; in assay [4] it was 0.79; in assay [5], 3.42; in [6], 0.932. Moreover, the composite z-score in the assay on Sam68 (KHDRBS1) was -0.0777; in assay [7], -0.237; in assay [8] it was 0.0245; in assay [9] it was 2.44; in [10], 1.17; in assay [11], 0.384. Also, the composite z-score in assay [12] is 0.421; in [13], 0.442; in [14], -0.736; with Lefty1, -0.958; in [16], 1.22. Further, the composite Z-score in assay [1] was -0.2 (inactive). Besides, the results for the z-score in assay [15] and in assay [17] were -0.72 and -7.43 (inactive), respectively.
For `[N-]=[N+]=NCc1ccccc1[C@@H]1OC(c2ccc(OCCCO)cc2)=N[C@]1(CCS(=O)(=O)c1ccccc1)C(=O)N1CCOCC1`, the composite z-score in the assay with Albumin (Bos taurus) came out at 0.923; in [2] it was 0.391; in [3], 0.104; in [4], 0.513; in [5], 2.62; in assay [6], 0.254. Also, the composite z-score was 1.3 with Sam68 (KHDRBS1); -0.213 in assay [7]; 1.19 in [8]; 3.06 in assay [9]; 1.24 in [10]; 0.531 in assay [11]. The composite z-score in assay [12] was determined as 1; in [13], 1.16; in [14], 0.138; with Lefty1, 0.186; in [16] it was 1.24. The composite Z-score in assay [1] is -0.244 (inactive). Also, the z-score is -0.191 in assay [15] and -1.43 (inactive) in assay [17].
As for `Cc1ccc(S(=O)(=O)N2C[C@@H](C(=O)O)[C@H](Sc3ccccc3)C[C@H]2c2ccccc2)cc1`, the composite z-score stood at 0.855 with Albumin (Bos taurus); 0.418 in assay [2]; 0.0456 in [3]; 0.732 in [4]; 1.99 in assay [5]; 0.89 in [6]. Moreover, the composite z-score was 1.29 with Sam68 (KHDRBS1); -0.75 in [7]; 1.13 in assay [8]; 0.617 in assay [9]; 1.23 in [10]; 1.07 in assay [11]. Moreover, the composite z-score is 1.06 in assay [12]; 0.999 in assay [13]; -0.194 in [14]; 0.697 in the assay with Lefty1; 1.03 in assay [16]. In assay [1], the composite Z-score is -0.202 (inactive). Also, the z-score in assay [15] is -0.0335; in [17], 1.88 (inactive).
Turning to `CC(C)CN1C(=O)[C@@]2(c3ccc([N+](=O)[O-])cc3)CC(=O)N(C3CCCCC3)[C@@H]2c2ccc(CO)cc21`, the composite z-score with Albumin (Bos taurus) is -0.124; in assay [2], -0.357; in [3], -0.0241; in assay [4], 0.77; in assay [5] it was -0.335; in assay [6], 0.73. In addition, the composite z-score in the assay on Sam68 (KHDRBS1) is -0.859; in [7], -1.91; in assay [8] it was -0.895; in assay [9], -0.75; in assay [10], -1.07; in assay [11] it was -0.0035. In addition, the composite z-score is -1.05 in assay [12]; -1.29 in assay [13]; -0.875 in assay [14]; -0.919 with Lefty1; 0.428 in [16]. The composite Z-score in assay [1] was 0.659 (inactive). In addition, the z-score was 0.766 in assay [15] and 0.791 (inactive) in [17].
In the case of `CS(=O)(=O)CCOC(=O)C1=CC(CCCO)=CC(C2CC2)N(Cc2cc3c(cc2Br)OCO3)C=C1C(=O)OCCS(C)(=O)=O` (stereo not given), the composite z-score is 0.741 with Albumin (Bos taurus); -0.0573 in assay [2]; -0.0322 in assay [3]; 0.774 in [4]; 0.88 in assay [5]; 0.495 in assay [6]. The composite z-score was 0.531 in the assay with Sam68 (KHDRBS1); 0.45 in assay [7]; 0.544 in assay [8]; 1.97 in assay [9]; 0.419 in assay [10]; -0.0438 in [11]. Besides, the composite z-score in [12] was determined as 1.01; in assay [13], 1.18; in [14], 0.198; with Lefty1, 0.477; in [16] it was 1.15. Also, the composite Z-score in assay [1] was -0.289 (inactive). The z-score in assay [15] is 1.29; in [17], -0.395 (inactive).
Consider `O=C1NC(=O)C2C1C=CC(C(O)c1ccc(-c3ccccc3)s1)N2Nc1ccc(Cl)cc1Cl` (stereo not given), for which the composite z-score in the assay with Albumin (Bos taurus) was 0.924; in [2], 0.0979; in assay [3], -0.0611; in assay [4] it was 0.759; in assay [5], 2.82; in assay [6] it was 1.2. Moreover, the composite z-score was 1.33 in the assay on Sam68 (KHDRBS1); -0.717 in assay [7]; 1.06 in assay [8]; 0.752 in [9]; 1.11 in assay [10]; 1.06 in [11]. Also, the composite z-score in assay [12] is 0.934; in assay [13] it was 0.833; in assay [14] it was -0.91; with Lefty1 it was 0.127; in assay [16] it was 0.865. Further, in assay [1], the composite Z-score is 1.1 (inactive). Also, the z-score was -0.536 in assay [15] and -0.289 (inactive) in assay [17].

These data come from PubChem BioAssay.
